# Screening data as filed in PubChem.
# A selection: hits, their analogues and other compounds. The true share with any hit is near 2.8%.
# proKLK7 act = activates the human kallikrein-7 zymogen; 370,000 compounds, 0.9% hits; activation, % at 7 µM; purified proKLK7, EDANS-DABCYL substrate fluorescence; 100% is mature enzyme control, 0% vehicle; P49862; AID 652039;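 active = activation above the mean of all tested compounds plus 3 SD, computed per campaign excluding outliers beyond control limits, cut at about 13% in these data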
# GASC-1 inh = human JMJD2C demethylase inhibition. Q9H3R0. GST-JMJD2C(1-420) H3K9me3 demethylation, DELFIA europium. 330,000 compounds, 0.069% hits. inhibition, % at 2.35 µM. AID 2099;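 active = more than half of a compound's replicate wells show inhibition beyond 50%, single wells judged on their own value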;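 also: signal counts dimethyl H3K9 product captured on neutravidin plate; 0% = median of DMSO wells and 100% = 0.3 times that DMSO median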
# PP1 inh = PP1-alpha (human) inhibition in PP5 counter-screen | P62136 | purified PP1alpha, OMFP fluorescence | inhibition, % at 6.7 µM | 320,000 compounds, 0.9% hits | AID 2235;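 active = inhibition above the mean inhibition of all tested compounds plus 3 SD, computed separately for each screening campaign, cut at about 15% in these data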
# PG9 binder = PG9 antibody binding by small molecule; inhibition, % at 6.7 µM; TR-FRET gp120-PG9 antibody binding; 360,000 compounds, 0.43% hits; in the data active = inhibition above about 8.5%
# NR1D1 modulator = Rev-erb alpha (human) modulation. 370,000 compounds, 0.79% hits. Rev-erbα–FITC-DNA binding, fluorescence polarization, 90 min. activity, % at 10 µM;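 active = activity above about 14%, limit read from the data; passing the limit was not always enough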;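 also: 0% = DMSO wells with 35 nM protein and 100% = DMSO wells with 750 nM protein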
# Target sequence (P20393 whole entry, looked up): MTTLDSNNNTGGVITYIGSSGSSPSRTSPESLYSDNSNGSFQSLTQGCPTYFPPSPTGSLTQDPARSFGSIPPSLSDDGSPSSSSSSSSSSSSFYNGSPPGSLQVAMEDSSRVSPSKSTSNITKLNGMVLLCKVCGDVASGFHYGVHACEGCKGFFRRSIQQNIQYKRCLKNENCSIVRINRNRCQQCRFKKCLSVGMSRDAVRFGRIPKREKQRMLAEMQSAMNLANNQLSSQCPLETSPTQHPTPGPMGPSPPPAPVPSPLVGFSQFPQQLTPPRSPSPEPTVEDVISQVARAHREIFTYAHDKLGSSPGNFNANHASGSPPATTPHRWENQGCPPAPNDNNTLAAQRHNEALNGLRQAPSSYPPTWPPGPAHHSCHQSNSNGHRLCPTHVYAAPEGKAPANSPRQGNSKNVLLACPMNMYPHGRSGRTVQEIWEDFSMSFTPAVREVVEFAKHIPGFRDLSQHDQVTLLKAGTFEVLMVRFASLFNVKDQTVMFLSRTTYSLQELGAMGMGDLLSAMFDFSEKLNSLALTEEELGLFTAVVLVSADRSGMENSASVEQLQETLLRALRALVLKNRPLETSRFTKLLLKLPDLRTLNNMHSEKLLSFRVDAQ
# PP5 inh = PP5 (human) phosphatase inhibition; inhibition, % at 6.7 µM; AID 1987; P53041; purified PP5c, OMFP substrate fluorescence; 320,000 compounds, 0.18% hits;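 active = inhibition above the campaign's mean inhibition across all tested compounds plus 3 SD, cut at about 9.5% in these data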;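 also: 0% = DMSO only and 100% = 100 µM cantharidin control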
# NR1D1 mod conf = Rev-erb alpha (human) modulation, hit confirmation; shares compounds with NR1D1 modulator; activation, % at 25 µM; Rev-erb alpha FITC-DNA binding, fluorescence polarization, 90 min; AID 1259319; 3,000 compounds, 61% hits;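 active = activation at or above a set limit, or at least 3 SD above the negative control mean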;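 also: 0% = 35 nM protein with DMSO and 100% = 750 nM protein high control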
# RORg DNA counter = counter-screen for Rev-erb alpha modulators: RORgamma DNA binding. shares compounds with NR1D1 modulator. purified RORgamma protein-FITC-DNA binding, fluorescence polarization. IC50, µM. 910 compounds, 8% hits;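 active = Compounds whose fitted half-maximal concentration for disrupting protein-DNA binding is below 10 micromolar; the record names Rev-erb in its text, so the target is in doubt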
# Active calls of the source: *; i = inactive; nt = no result shown.
SMILES,proKLK7 act,GASC-1 inh,PP1 inh,PG9 binder,NR1D1 modulator,PP5 inh,NR1D1 mod conf,others
COc1ccc(Cn2ccc3ccc(-c4ccc5ccn(Cc6ccc(C#N)cc6)c5c4)cc32)cc1,-1,nt,nt,nt,38*,nt,1,
O=C1OC(c2ccccc2)(c2ccccc2)c2ccsc21,-1,nt,nt,-2,23*,nt,20*,
COC(=O)c1sc(NC(=S)NC(=O)c2ccccc2F)nc1C,0,-8,-2,2,43*,3,0,
COc1ccc(Nc2nc(-c3ccccc3O)nc3ccccc23)cc1,-68,7,-1,0,-2,5,nt,
CC(C)CC(NC(=O)OCc1ccccc1)C(=O)NCC(=O)NCC(=O)OCc1ccccc1 (centres undefined),0,nt,nt,0,-3,nt,nt,
CCN(CC)c1ccc(/C=C(/C#N)c2nc3ccccc3[nH]2)c(OC(C)C)c1,-1,-7,8,-1,39*,4,46*,RORg DNA counter=>40
CCN(CC)c1ccc2cc(-c3nc(-c4ccc(OC)cc4)cs3)c(=O)oc2c1,0,nt,-27,0,40*,-27,29*,
CCOc1ncccc1C(=O)Nc1ccc(F)c(Cl)c1,0,3,-2,0,-3,0,nt,
COc1ccccc1OCC(=O)Nc1oc(-c2ccccc2)c(-c2ccccc2)c1C#N,-1,nt,9,-3,-4,3,nt,
COc1ccc(OC)c(C2NC(=O)c3sc(=S)n(-c4ccccc4)c3N2)c1 (centres undefined),-1,-7,4,0,39*,1,15,
O=C(O)Cc1cn(-c2ccccc2)nc1-c1ccccc1,0,-2,-3,-2,-1,-1,nt,
CCCCCCn1cnc2c(c1=O)c1nc3ccccc3nc1n2Cc1cccs1,0,2,-12,3,31*,2,9,
Cc1cc(C)n2nc(C)c(-c3ccccc3)c2n1,0,-30,-4,0,-2,2,nt,
CC(=O)c1ccc(NC(=O)C2C3CCC(C3)C2C(=O)O)cc1 (centres undefined),0,-6,-5,-2,-2,-2,nt,
O=C(CSc1nc(C(F)(F)F)cc(=O)[nH]1)N1CCCCCC1,0,-13,-2,-1,6,2,nt,
CCOc1nc(-c2ccccc2)ccc1-c1noc(-c2ccncc2)n1,0,6,-3,3,29*,-3,24*,
COc1cc(C(C)=O)ccc1OCC(=O)NC(=O)Nc1ccc(C)cc1C,0,-10,nt,0,28*,nt,-6,
CC(C)OC(=O)CCC/C=C\C[C@@H]1[C@@H](/C=C/[C@@H](O)COc2cccc(C(F)(F)F)c2)[C@H](O)C[C@@H]1O,nt,nt,nt,nt,-2,nt,nt,
O=c1c2ccccc2oc2ccccc12,-1,nt,nt,2,-2,nt,nt,
C=CCn1c(COc2ccc(C)cc2)nnc1SCC(=O)Nc1ccc(Oc2ccccc2)cc1,1,nt,nt,nt,-3,nt,nt,
COc1ccc2cc(C(N)=O)/c(=N\NC(=O)c3ccccc3)oc2c1,4,-6,-4,-7,-6,1,nt,
COC(=O)CCC(=O)OC1(C)C(=O)C2=CN(Cc3ccco3)C(c3ccc(OC)cc3)=CC2=C(Br)C1=O (centres undefined),nt,3,0,nt,nt,3,nt,
O=C(Nc1nc(-c2ccccc2)c(C(=O)c2ccccc2)s1)c1ccc(S(=O)(=O)N2CCCCC2)cc1,0,-4,1,0,23*,1,85*,RORg DNA counter=i
COC(=O)[C@]12C[C@H](CC(=O)NCCc3ccccc3OC)C(=O)N(Cc3ccco3)C1=C[C@H](C1CCCC1)O[C@@H]2C,0,nt,nt,nt,-1,nt,nt,
O=C(NCc1ccco1)OC1CCC12CCC(c1ccccc1)CC2 (centres undefined),nt,nt,nt,nt,8,nt,nt,
SMILES,proKLK7 act,GASC-1 inh,PP1 inh,PG9 binder,NR1D1 modulator,PP5 inh,NR1D1 mod conf,others
CCOC(=O)Cc1c(C)nc2c(-c3cccc(Br)c3)cnn2c1C,-1,-7,2,-2,4,1,nt,
c1ccc(Cc2cnc(N3CCN(Cc4cccc(-c5ccsc5)n4)CC3)nc2)cc1,0,nt,nt,0,-3,nt,nt,
COc1ccc(/C=N/NC(=O)c2cnccn2)c(OC)c1OC,1,-2,-2,0,-2,-1,nt,
CCCC[C@H]1C2CC(OC(=O)Nc3ccc(F)cc3)C(C2)[C@H]2CCCCN21 (some centres undefined),0,nt,nt,nt,2,nt,nt,
O=C(OC12CCCN(C1)/C(=C/c1cccc(Cl)c1)C2)C1CCCCC1 (centres undefined),0,nt,nt,nt,7,nt,nt,
Nc1[nH]c2cc(C(F)(F)F)ccc2c1C(=O)N1CCN(CCc2ccccc2)CC1,0,nt,nt,nt,-1,nt,nt,
O=c1oc2ccccc2n1CSc1nc2ccccc2s1,0,-10,0,-1,18*,1,20*,
CCOC(=O)c1c(C)nc2sc3c(=O)n(-c4ccc(OC)cc4)cnc3c2c1-c1ccc(OC)cc1,0,0,-5,-1,35*,-1,-14,
C=CCNC(=O)Cn1nnc(-c2ccc(-c3ccc(OC)cc3)cc2)n1,-1,-3,1,0,39*,2,1,
CN(C)c1ccc(/C=C(\C#N)C(=O)Nc2nc3c(s2)CCN(Cc2ccccc2)C3)cc1,1,-5,2,-1,28*,0,22*,
Cc1ccc(N(Cc2cc3ccc(C)cc3[nH]c2=O)S(=O)(=O)c2ccccc2)c(C)c1,0,-3,-3,-1,15*,2,9,
Cc1nc(SCc2nc3ccc(C(=O)c4ccccc4)cc3[nH]2)c2oc3ccccc3c2n1,-6,nt,nt,-58,63*,nt,76*,
CC(=O)c1cccc(NC(=O)c2cccc(NC(=O)c3ccco3)c2)c1,0,0,1,1,45*,2,99*,RORg DNA counter=5.7*
CCCOc1ccc(F)cc1-c1cc(C(=O)Nc2ccccc2)[nH]n1,1,nt,nt,1,21*,nt,-7,
CC(C)CC[n+]1ccccc1/C=C/c1ccc(N(C)C)cc1,0,-43,1,-11,32*,2,30*,RORg DNA counter=>40
Cc1ccc(C(=O)Nc2ncn[nH]2)cc1,0,8,-1,1,-4,-1,nt,
Cc1cc(C(=O)N2CCN(S(C)(=O)=O)CC2)sc1-c1ccccc1,0,-19,-7,0,41*,2,35*,
CCc1cc(=O)oc2c(C)c(OCC(=O)N3CCC[C@@H]3C(=O)O)ccc12,-1,-1,-2,2,2,4,nt,
CCOC(=O)/C(=C/C=C1\Sc2cc(C)c(C)cc2N1CC)C(C)=O,0,-10,nt,-9,32*,nt,5,
CCOC(=O)c1c(-c2ccc(F)cc2)csc1NC(=O)CN1C(=O)NC2(CCCCC2C)C1=O (centres undefined),0,-7,10,0,21*,4,10,
C=CCn1c(SCCNC(C)=O)nc2cc(-c3ccccc3)sc2c1=O,1,-12,2,1,49*,2,54*,RORg DNA counter=>40
